Each structure is given as a SMILES string. Several values for one entry are separate records, joined by “and”; a condition that tells them apart may be missing. Identical values can stand only once. Among all 16,000 compounds or so, about 5,800 (36%) were called active. Another 23% or so got no clear call; they are omitted. Some of the results follow. Values without a mark were called inactive. Calls follow the shape of the dose curve; as a rule, active = well fitted curve in the direction sought with a large enough effect; inconclusive = small, poorly fitted or top-dose-only effect, or effect the other way; inactive = no such curve, though single readings can be large or run the other way.

AC50 and activity, negative = inhibition data for 25 molecules are collected here from PubChem BioAssay AID1851 (National Center for Advancing Translational Sciences (NCATS), 2009).
% is scaled to controls: 0 for no effect and ±100 for the full control effect.

Sequence of Cytochrome P450 2C19 (Homo sapiens) (P33261 whole entry, looked up): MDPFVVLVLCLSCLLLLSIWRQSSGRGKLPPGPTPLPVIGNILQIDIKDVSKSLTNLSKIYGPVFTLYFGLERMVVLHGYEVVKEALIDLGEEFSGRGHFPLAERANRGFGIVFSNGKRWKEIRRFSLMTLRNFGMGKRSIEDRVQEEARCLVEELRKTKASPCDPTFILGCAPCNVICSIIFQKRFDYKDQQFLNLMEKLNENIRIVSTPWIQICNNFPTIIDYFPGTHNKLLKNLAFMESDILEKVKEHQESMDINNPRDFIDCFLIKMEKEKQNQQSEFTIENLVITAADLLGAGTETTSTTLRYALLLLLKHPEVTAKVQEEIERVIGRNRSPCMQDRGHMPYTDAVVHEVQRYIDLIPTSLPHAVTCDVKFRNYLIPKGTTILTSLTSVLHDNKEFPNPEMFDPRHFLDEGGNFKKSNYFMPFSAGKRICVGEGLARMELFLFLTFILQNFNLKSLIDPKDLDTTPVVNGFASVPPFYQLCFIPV

The assay has as its target Cytochrome P450 2C19 (Homo sapiens) (UniProt P33261). Nature of the assay: Cytochrome panel assay with activity outcomes. As to conditions: recombinant CYP, pro-luciferin dealkylation, luminescence, p450-cyp2c19; series mostly up to 57.1 µM.
In general, AC50 refers to the concentration giving half of the maximal activity seen. As for `CNCC[C@H](Oc1ccccc1C)c1ccccc1`, the AC50 result was “inactive”.

In the case of `CC1CN(C(=O)CN2C(=O)NC3(CCCCCC3)C2=O)CC(C)O1` (stereo not given), the AC50 result was “inactive”.

In the case of `CC(=O)N1CCC2(CCCN(c3ccccc3)C2)CC1`, the concentration at half-maximal activity (AC50) was 25.1 µM (active).

As to `C[N+](C)(C)CCO`, the AC50 entry is “inactive”.

Regarding `CN(Cc1ccco1)c1ccnc(-c2cccnc2)n1`, the AC50 was 6.31 µM (active).

As to `COc1ccc(CNC(=O)CN(CC2CCCO2)C(=O)CNS(=O)(=O)c2ccccc2)cc1` (stereo not given), the concentration at half-maximal activity (AC50) was 14.1 µM (active).

On to `O=c1c(O)c(-c2ccc(O)c(O)c2)oc2cc(O)cc(O)c12`, for which the activity, negative = inhibition was 0.603% [at 25.6 µM].

Regarding `CCNc1ncc2nc(-c3ccccc3)c(=O)n(CCC#N)c2n1`, the AC50 result is “inactive”.

`COC(=O)C/C=C\[C@@H](C)[C@@H](/C=N\O[C@@H](C)c1cn([C@H](CO)Cc2ccccc2)nn1)NS(=O)(=O)c1ccc(C)cc1`: the activity, negative = inhibition is 14.8% [at 11.4 µM] and -27.5% [at 11.4 µM].

With `COc1cccc(Cn2c(=O)c(CCc3ccccc3)nc3cnc(N(C)C)nc32)c1`, the AC50 was 0.794 µM (active).

In the case of `CCN=C(N)CSS(=O)(=O)O`, the activity, negative = inhibition is -0.003% [at 11.4 µM].

As for `Clc1ccc(-c2csc(N3CCC(c4ccccc4)C3)n2)cc1` (stereo not given), the concentration at half-maximal activity (AC50) was 10 µM (active).

On to `N#CC1=C(N)OC2=C(CC/C2=C\c2ccccc2)C1c1ccccc1` (stereo not given), for which the AC50 was 1.58 µM (active).

With `C[N+]1(NCC[N@@+]2(C)CCc3ccccc3C2)CCCCC1`, the activity, negative = inhibition is 13.4% [at 11.4 µM].

In the case of `C/C(CCC(=O)OC[C@@H]1O[C@H](C#Cc2ccccc2)C=C[C@@H]1Oc1ccc(C)cc1)=N/O[C@@H](C)CN1CCCc2nc(C)c(C)cc21`, the concentration at half-maximal activity (AC50) is 3.16 µM (active).

Consider `Cn1c(Cc2cccc3ccccc23)nnc1SCC(=O)N1CCN(c2ccccc2)CC1`, for which the AC50 was 25.1 µM (active).

Turning to `N#CC(=C(/N)Sc1ccccc1N)/C(C#N)=C(/N)Sc1ccccc1N`, the AC50 result is “inactive”.

Regarding `O=C(NCc1ccccc1)C(c1cccs1)N(Cc1cccs1)C(=O)c1cnccn1` (stereo not given), the AC50 is 3.55 µM (active).

With `CCC/C=C(\CCC)C(NC(=O)c1ccc(-c2ccccc2)cc1)c1ccc(C(=O)OC)cc1` (stereo not given), the AC50 result was “inactive”.

As to `CC(Sc1nnc(C(C)N(C)C)n1-c1ccc(Cl)cc1)C(=O)Nc1ccc2c(c1)OCO2` (stereo not given), the AC50 is 22.4 µM (active).

`N=C(N)SCc1nc(-c2ccc(Cl)cc2)no1`: the AC50 was 1 µM (active).

In the case of `CCCn1c(=O)c2[nH]c(-c3ccc(OCC(=O)NCCN)cc3)nc2n(CCC)c1=O`, the AC50 entry was “inactive”.

Consider `O=C(Nc1ccc(-c2cn3ccccc3n2)cc1)c1cc(Br)ccc1O`, for which the activity, negative = inhibition was -1.2% [at 11.4 µM].

Regarding `CCSc1nc2c(c(=O)[nH]1)C(c1ccccn1)C1=C(CC(C)(C)CC1=O)N2` (stereo not given), the AC50 result is “inactive”.

On to `CC(CCc1ccccc1)NS(=O)(=O)c1ccccc1` (stereo not given), for which the concentration at half-maximal activity (AC50) was 2.51 µM (active).
